esBAF inh: SWI/SNF esBAF complex inhibition; reporter increase, % at 12.5 µM; mouse ES cells, Bmi1-luciferase knock-in reporter, 24 h; 100% = twice the neutral-well signal; actives 2% (n = 350,000); in the data active = activation above about 40%;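 note: a rise in the Bmi1 reporter signal indicates esBAF inhibition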
SMARCA2 act: increases SMARCA2 function in MMTV reporter cells; actives 1% (n = 370,000); AID 652017; activation, % at 9.1 µM; MG213 cells, MMTV-luciferase reporter, dexamethasone, overnight; in the data active = activation above about 7.8%
NR3A LBD binder: NR3A (human) ligand-binding domain modulation; actives 2.5% (n = 340,000); NR3A LBD differential scanning fluorimetry, Tm shift; 0% = protein alone, 100% = glycine-bound protein; Tm shift relative to glycine control, % at 25 µM;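 active = melting temperature shift of at least 10% of the positive control shift, at one fixed dose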
NadD inh: inhibitors of Staphylococcus aureus NadD; purified NadD enzyme, colorimetric absorbance read-out; inhibition, % at 20 µM; actives 0.78% (n = 360,000); in the data active = inhibition above about 26%
SKN-1 inh: blocks SKN-1 activity in C. elegans. C. elegans VP596 Pgst-4::GFP/RFP ratio, acrylamide-induced, 24 h. inhibition, % at 21.8 µM. AID 624304. actives 0.49% (n = 360,000);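 active = interference check ratio from 0.5 to 1.5 plus GFP to RFP signal ratio inhibition reaching or exceeding a fixed threshold, cut at about 30% in these data, passing the limit was not always enough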
Vif imaging: inhibitors of HIV Vif. HEK293T cells, Vif self-association by quenched fluorescence, imaging, 24 h. inhibition, % at 7.49 µM. actives 0.35% (n = 340,000). AID 602346; in the data active = inhibition above about 50%, passing the limit was not always enough
NadD inh conf: NadD (S. aureus) inhibition, single concentration confirmation; shares compounds with NadD inh; purified S. aureus NadD, colorimetric enzyme assay; inhibition, % at 20 µM; actives 13% (n = 2,000); AID 624309; in the data active = inhibition mostly above about 42%, no sharp cut-off; inactive = mostly below about 42%
A number is an active result; . = inactive; ? = inconclusive; / = not tested or not shown. This is a sample that favours compounds with a hit; in the whole collection about 5.2% have one here.

SMILES	esBAF inh	SMARCA2 act	NR3A LBD binder	NadD inh	SKN-1 inh	Vif imaging	NadD inh conf
CC1=CC(C)(C)n2c(O)c(C3=NC(=S)NC3=O)c3cc(OC(=O)c4cccc5ccccc45)cc1c32	.	.	.	55	.	.	.
CCCC#Cc1ccc([C@@H]2[C@H]3CN(S(=O)(=O)c4ccccc4F)CCCCN3[C@H]2CO)cc1	.	/	/	/	/	/	/
COc1ccc(NC(=O)c2ccc3[nH]c(=O)c(=O)[nH]c3c2)c(OC)c1	.	.	.	.	.	.	/
COc1cccc(=O)c2c(C)n(-c3cc(C)cc(C)c3)c(C)c12	.	.	.	35	.	.	.
Cc1ccc(Nc2nc(Nc3ccc(C)cc3)nc(SC3=NCCS3)n2)cc1	/	.	.	30	.	.	51
O=c1[nH]c(CN2CCN(c3ccc(O)cc3)CC2)nc2scc(-c3ccc(Cl)cc3)c12	/	.	.	37	.	.	.
CC(C)c1cccc(-c2ccc3c(c2)S(=O)(=O)c2cccc(C(=O)NCc4ccco4)c2C3=O)c1	.	.	.	34	.	.	.
C[C@H]1CN([C@@H](C)CO)C(=O)c2cccc(NC(=O)NC3CCCCC3)c2O[C@@H]1CN(C)Cc1ccccc1	.	/	/	/	/	/	/
C=C(C)[C@@H]1CC[C@]2(C(=O)O)CC[C@]3(C)[C@H](CC[C@@H]4[C@@]5(C)CC[C@H](O)C(C)(C)[C@@H]5CC[C@]43C)[C@@H]12	.	.	.	53	.	.	.
CN(C)CCCN(C(=O)c1ccc(S(=O)(=O)N2CCc3ccccc32)cc1)c1nc2ccc(Cl)cc2s1	.	.	.	52	.	.	.
COc1ccc(S(=O)(=O)N2CCCCN3[C@@H](CO)[C@H](c4ccc(C#CC(C)C)cc4)[C@@H]3C2)cc1	.	/	/	/	/	/	/
COc1ccc(-n2c(CNc3ccc(C)cc3)nnc2SCC(=O)Nc2nc(-c3ccccc3)cs2)cc1	.	.	.	.	.	.	/
COc1ccc(-c2nc3c(c(SCC(=O)Nc4cccc(O)c4)n2)Cc2c(CO)cnc(C)c2O3)cc1	.	.	.	50	.	.	.
CCOC(=O)C1=C(O)/C(=C/c2ccc(CNC(=O)C(=O)Nc3ccc(C)cc3)o2)N=C1C	/	.	.	46	.	.	.
Cc1onc(-c2c(F)cccc2Cl)c1C(=O)OCN1C(=O)c2ccccc2C1=O	.	.	.	.	.	.	/
O=C(C1CCCCC1)N1C[C@H]2[C@@H](c3ccccc31)[C@H](CO)N2C(=O)c1ccccc1F	.	/	/	/	/	/	/
O=C(C[C@H]1CC[C@@H]2[C@H](COC[C@@H](O)CN2S(=O)(=O)c2ccccc2)O1)NCC1CCCCC1	.	/	/	/	/	/	/
Cc1cc(C(=O)OCC(=O)c2ccc(Br)s2)no1	.	/	.	.	.	/	/
CCN1C(=O)C(=O)N(CC(=O)c2cc(C)n(C3CC3)c2C)C1=O	?	.	.	.	.	.	/
CN(C(=O)Nc1ccccc1)C1CCCCC1	.	.	.	.	.	.	/
COc1ccc(-c2ccc3[nH]c4c(c3c2)CCN2C[C@@H]([C@H](C)OC(=O)Nc3cc(Cl)cc(Cl)c3)[C@@H](N(C)C(=O)Nc3cc(Cl)cc(Cl)c3)C[C@@H]42)cc1	.	.	/	38	.	.	.
Cc1nn(Cc2c(Cl)cccc2Cl)c(C)c1NC(=O)c1cn(-c2ccccc2)nc1-c1ccccc1	/	/	.	34	.	.	.
O=C(NC(=S)NCCc1ccccn1)c1ccccc1	/	.	.	.	.	.	/
CCC(=O)N1[C@@H]2CN(C(=O)c3ccncc3)c3ccccc3[C@@H]2[C@@H]1CO	.	/	/	/	/	/	/
Cc1ccc(Cn2c(N)c(S(=O)(=O)c3cccs3)c3nc4ccccc4nc32)cc1	.	.	.	32	.	.	.
O=C(N/N=C/c1ccc([N+](=O)[O-])o1)c1cn(-c2ccccc2)nc1-c1ccccc1	/	.	13	31	.	.	.
